Data on nine molecules can be found in PubChem BioAssay (NCI).

SMILES strings stand for the structures. About 83,000 compounds went through this panel and 20% of them were active in at least one assay; those are over-represented in the sample as a whole.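 Interpretation: 100, growth as untreated; towards 0, rising growth inhibition; 0, no net growth; 0 to -100, cell death. Compounds scoring below 10 were considered active.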 A number with no mark means an inactive call. The source made the active and inactive calls.

Test systems include HT29 colon; SNB-19 CNS; U251 CNS; PC-3 prostate; SK-MEL-5 melanoma; UACC-62 melanoma; LOX IMVI melanoma; SK-MEL-28 melanoma; EKVX NSCLC; SN12C renal; UO-31 renal; TK-10 renal; ACHN renal; CAKI-1 renal; A498 renal; CCRF-CEM leukemia; MOLT-4 leukemia; SR leukemia; SK-MEL-2 melanoma; SNB-75 CNS.
Common to all, as to assay: NCI-60 one-dose screen, 48 h (100 = growth as untreated, 0 = no growth, -100 = all killed)
What all share (conditions): 10 µM

On to `O=C(CC(NC(=O)OCc1ccccc1)C(=O)OCc1ccccc1)OCc1ccccc1` (centres undefined), for which the growth in the assay with HT29 colon is 98.6%; in the assay on SNB-19 CNS it was 109%; with U251 CNS it was 90.4%; in the assay with PC-3 prostate, 93.8%; in the assay on SK-MEL-5 melanoma, 94.1%; with UACC-62 melanoma, 97.2%. Moreover, the growth is 101% with LOX IMVI melanoma; 108% with SK-MEL-28 melanoma; 95.7% in the assay on EKVX NSCLC; 102% in the assay on SN12C renal; 103% in the assay on UO-31 renal; 97.6% in the assay with TK-10 renal. The growth in the assay with ACHN renal is 104%; with CAKI-1 renal it was 99.3%; in the assay on A498 renal, 68.1%; in the assay with CCRF-CEM leukemia, 47.5%; in the assay on MOLT-4 leukemia, 115%; in the assay on SR leukemia, 99.3%.
Consider `CCOC(=O)CCC(NC(=O)c1ccc(N)cc1)C(=O)OCC` (centres undefined), for which the growth in the assay on HT29 colon was 99.4%; in the assay on SNB-19 CNS, 109%; with PC-3 prostate, 89.8%; in the assay with SK-MEL-5 melanoma, 105%; in the assay on UACC-62 melanoma, 103%; in the assay with LOX IMVI melanoma, 100%. The growth is 105% with SK-MEL-28 melanoma; 121% in the assay on EKVX NSCLC; 103% with SN12C renal; 76.9% in the assay with UO-31 renal; 102% in the assay with TK-10 renal; 95.3% in the assay on ACHN renal. The growth in the assay with CAKI-1 renal was 123%; in the assay on A498 renal, 112%; in the assay on MOLT-4 leukemia, 114%; in the assay with SR leukemia it was 121%.
As to `Cc1ccc(N=Nc2c(N)nc(N)[nH]c2=O)cc1C`, the growth was 93% with HT29 colon; 110% with SNB-19 CNS; 103% with U251 CNS; 95.7% with PC-3 prostate; 109% in the assay on UACC-62 melanoma; 96% in the assay on LOX IMVI melanoma. In addition, the growth is 115% in the assay with SK-MEL-28 melanoma; 100% in the assay with SK-MEL-2 melanoma; 105% in the assay on SN12C renal; 72.5% with UO-31 renal; 110% with TK-10 renal; 106% in the assay with ACHN renal. The growth in the assay with CAKI-1 renal is 94.4%; in the assay on A498 renal, 103%; in the assay on CCRF-CEM leukemia, 95.2%; with MOLT-4 leukemia it was 93.2%; with SR leukemia, 88.3%.
For `O=[P@@]1(c2ccccc2)O[C@H](COCc2ccccc2)[C@@H](OCc2ccccc2)[C@H](OCc2ccccc2)[C@H]1O`, the growth in the assay with HT29 colon is 90.8%; with SNB-19 CNS, 55.3%; with U251 CNS it was 39.4%; with PC-3 prostate it was 78.7%; in the assay with SK-MEL-5 melanoma, 73%; in the assay with UACC-62 melanoma it was 50.8%. Also, the growth in the assay on LOX IMVI melanoma was 95.7%; with SK-MEL-28 melanoma it was 97%; in the assay with SK-MEL-2 melanoma, 67.2%; in the assay on EKVX NSCLC, 70.7%; in the assay with SN12C renal, 82.9%; in the assay on UO-31 renal, 90.5%. In addition, the growth in the assay on TK-10 renal was 76%; in the assay on ACHN renal, 78.7%; with CAKI-1 renal, 72.8%; in the assay with CCRF-CEM leukemia, 92.3%; in the assay on MOLT-4 leukemia it was 94.3%; in the assay with SR leukemia, 103%.
Take `O=C1/C(=C\c2ccc(F)cc2)CN(C(=O)c2ccccc2F)C/C1=C\c1ccc(F)cc1`: the growth in the assay on HT29 colon was -37% (active); in the assay with SNB-19 CNS, 33.4%; with U251 CNS, -63% (active); in the assay on PC-3 prostate, -34.3% (active); in the assay with SK-MEL-5 melanoma, -58.6% (active); in the assay on UACC-62 melanoma it was -77.6% (active). Also, the growth is -80.8% (active) with LOX IMVI melanoma; -72.5% (active) in the assay with SK-MEL-28 melanoma; 30.4% in the assay on SK-MEL-2 melanoma; -57.1% (active) in the assay on SN12C renal; -72.6% (active) in the assay with UO-31 renal; 9.87% (active) with TK-10 renal. Further, the growth in the assay on ACHN renal is -33.1% (active); in the assay on CAKI-1 renal it was -35.4% (active); in the assay on A498 renal, 47.5%; in the assay on CCRF-CEM leukemia, -16.4% (active); with MOLT-4 leukemia, -1.83% (active); in the assay on SR leukemia, -17.7% (active).
`Cc1cc(N(CCCNc2ccnc3cc(Cl)ccc23)Cc2ccc3c(c2)OCO3)nc(N2CCCCC2)n1`: the growth is -26.5% (active) in the assay with SNB-75 CNS; 14.9% in the assay with SNB-19 CNS; -55% (active) with U251 CNS; -34.6% (active) in the assay with PC-3 prostate; -95.3% (active) in the assay on SK-MEL-5 melanoma; -54.7% (active) in the assay on UACC-62 melanoma. Moreover, the growth in the assay on LOX IMVI melanoma was -89% (active); with SK-MEL-28 melanoma, -81.9% (active); in the assay with SK-MEL-2 melanoma, -67.5% (active); in the assay on EKVX NSCLC it was 2.19% (active); with SN12C renal, 23.4%; in the assay with UO-31 renal, -61.9% (active). The growth with TK-10 renal is -35.3% (active); with ACHN renal it was -37.7% (active); in the assay with A498 renal, -18.8% (active); with CCRF-CEM leukemia, -5.28% (active); with MOLT-4 leukemia, -27.1% (active); in the assay on SR leukemia, -41.7% (active).
With `N=c1nc(N)ncn1-c1ccccc1`, the growth is 86.5% in the assay on SNB-75 CNS; 98.2% with SNB-19 CNS; 95.1% in the assay with U251 CNS; 96.8% in the assay on PC-3 prostate; 102% in the assay with SK-MEL-5 melanoma; 93.5% with UACC-62 melanoma. Further, the growth with LOX IMVI melanoma was 94.9%; in the assay with SK-MEL-28 melanoma, 98.6%; in the assay on SK-MEL-2 melanoma, 106%; with EKVX NSCLC, 99.7%; in the assay with SN12C renal, 87.3%; in the assay on UO-31 renal it was 94.5%. The growth is 102% in the assay with TK-10 renal; 101% with ACHN renal; 97.9% in the assay on CAKI-1 renal; 83.8% in the assay on A498 renal; 84.9% in the assay with CCRF-CEM leukemia; 109% in the assay on MOLT-4 leukemia. For the same molecule, in the assay on SR leukemia, the growth is 97.4%.
Regarding `CC(C)C[C@H](NC(=O)[C@H](Cc1cccc2ccccc12)NS(=O)(=O)c1cccc2cccnc12)B(O)O`, the growth is -51.9% (active) with SNB-75 CNS; 8.26% (active) with SNB-19 CNS; -52.9% (active) with U251 CNS; -23.2% (active) in the assay on PC-3 prostate; -85.8% (active) with SK-MEL-5 melanoma; -50.9% (active) in the assay with UACC-62 melanoma. Also, the growth is -78.7% (active) with LOX IMVI melanoma; -41.2% (active) with SK-MEL-2 melanoma; 6.76% (active) with EKVX NSCLC; 8.75% (active) with SN12C renal; -80.2% (active) in the assay on UO-31 renal; -60.2% (active) in the assay on TK-10 renal. Moreover, the growth is -3.75% (active) in the assay with ACHN renal; -20.7% (active) with CAKI-1 renal; -36.4% (active) with A498 renal; -18.8% (active) in the assay with CCRF-CEM leukemia; 1.17% (active) with MOLT-4 leukemia; 2.44% (active) in the assay on SR leukemia.
Turning to `COc1cc(CNCCCCCCN2C(=O)c3cccc4cccc(c34)C2=O)ccc1O`, the growth with SNB-75 CNS is 67.1%; in the assay with SNB-19 CNS it was 84.3%; in the assay with U251 CNS, 65.9%; in the assay with PC-3 prostate, 51.4%; in the assay with SK-MEL-5 melanoma, 10.6%; in the assay on UACC-62 melanoma, 80.5%. In addition, the growth was 36.3% with LOX IMVI melanoma; 18.7% in the assay with SK-MEL-28 melanoma; 120% with SK-MEL-2 melanoma; 89.3% in the assay with EKVX NSCLC; 70.5% with SN12C renal; 23.8% with UO-31 renal. Also, the growth in the assay on TK-10 renal is 85.4%; with ACHN renal it was 63.7%; in the assay on CCRF-CEM leukemia it was 45.4%; in the assay on MOLT-4 leukemia, 49.2%; in the assay on SR leukemia it was 0.634% (active).
